This passage reports AC50 and outcome results from PubChem BioAssay (EPA / NIEHS).

Molecules are shown by their SMILES. Values joined by “and” are separate entries in the source; they are usually repeats but may differ in a detail not shown here. Equal entries are not always repeated. Inconclusive results are not listed. A structure can be active in one record and inactive in another. Active and inactive are the calls of the source. The calls were made as follows: active = hit-call score of the fitted dose curve at least 0.9, where 1 is the maximum; inconclusive = response in the unintended direction; inactive = score below 0.9.

This experiment relates to zebrafish Estrogen Receptor (ER2a), gene 317734. In words: ATG_zfER2a_XSP2: Attagene TRANS-FACTORIAL Multi-Species (XSP2) HepG2 Assay for zebrafish Estrogen Receptor (ER2a) (AID 2283818).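 Also: hits raise reporter mRNA so AC50 reflects activation of zebrafish ER2a.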 The procedure: ATG_XSP2_multi-species_TRANS is a cell-based, multiplexed assay created by modifying the existing Attagene TRANS-FACTORIAL system to include a panel of nuclear receptors from some or all the following species: human (Homo sapiens), mouse (Mus musculus), frog (Xenopus laevis), zebrafish (Danio rerio), chicken (Gallus gallus), and turtle (Chrysemys picta). The ECOTOX-FACTORIAL format uses HepG2, a human liver cell line, with measurements taken at 24 hours after chemical dosing in a 24-well plate. Xsp2 included 3 nM 6-alpha-fluorotestosterone and 1.5 nM norgestrel to stimulate the androgen receptor.ATG_zfER2a_XSP2 is one of 29 assay components measured or calculated from the ATG_XSP2_multi-species_TRANS assay. It is designed to make measurements of mRNA induction, a form of inducible reporter, as detected with fluorescence intensity signals by Reverse transcription polymerase chain reaction (RT-PCR) and Capillary electrophoresis technology.The assay endpoint ATG_zfER2a_XSP2 was analyzed in the positive analysis fitting direction relative to DMSO as the negative control and baseline of activity. Using a type of inducible reporter, measures of mRNA for gain-of-signal activity can be used to understand the reporter gene at the transcription factor-level as they relate to the gene ER. Furthermore, this assay endpoint can be referred to as a primary readout, because this assay has produced multiple assay endpoints where this one serves a reporter gene function. To generalize the intended target to other relatable targets, this assay endpoint is annotated to the nuclear receptor intended target family, where the subfamily is steroidal.
Human liver HepG2 cells are transiently transfected with multiple reporter transcription units (MRTUs) in 6-well plates using FuGene 6 reagent (Roche; 3 ml FuGene/1 mg DNA). The MRTU constructs are regulated by a cis-regulating element (promoter). […] A major difference between the CIS and TRANS system is that in CIS activities of endogenous TFs are measured, whereas the TRANS assay evaluates changes in activities of exogenous, chimeric NR-Gal4 proteins. […] At the end of 24 hour incubation, total RNA was isolated using TriZol reagent (Invitrogen). The isolated RNA is then reverse-transcribed using oligo(dT) primer and Mo-MLV reverse transcriptase (Invitrogen) with DNAse I (Ambion) treatment for 30 min. The one-tenth of the produced cDNA was amplified by PCR using Taq DNA polymerase (Invitrogen) and two reporter sequence-specific primers. The PCR products were fluorescently labeled by primer extension with 6-arboxyfluorescein (6-FAM) 5'-labeled reporter sequence-specific primer (2 min at 95 C, 20 s at 68 C and 10 min at 72 C) and these products were digested with 5U of HpaI (New England Biolabs) for 2h at 37 C. The fragments were purified using Qiaquick PCR columns (Qiagen), analyzed on an ABI 3130xL genetic analyzer (Applied Biosystems) with peak positions identified by using a set of X-rhodamine (ROX)-labeled MapMarker1000 molecular weight standards (BioVentures). The raw capillary electrophoresis data was processed using Attagraph software (Attagene).
In general, AC50 refers to the concentration at which the activity in the assay is half-maximal. `CC(=O)C=C(C)C`: the half-maximal activity concentration (AC50) is 46.7 µM (active) and the compound was called inactive. With `CC1(C)CCC(Cc2ccc(Cl)cc2)C1(O)Cn1cncn1` (stereo not given), the compound was classed as inactive. Still for that read-out and setting: the same measure for `O=S(=O)(c1ccc(Cl)cc1)c1ccc(Cl)cc1`: “inactive”.

For `Clc1ccc(C2(Cn3cncn3)CC(Br)CO2)c(Cl)c1` (stereo not given), the AC50 is 37.4 µM (active) and the compound was classed as inactive. Turning to `CC(C)(C)c1cc(O)ccc1O`, the concentration at half-maximal activity (AC50) was 43.8 µM (active). With `COP(=O)(OC)O/C(=C\Cl)c1cc(Cl)c(Cl)cc1Cl`, the outcome was inactive. Turning to `C[C@]12CC[C@H](O)CC1=CC[C@@H]1[C@@H]2CC[C@]2(C)C(=O)CC[C@@H]12`, the AC50 was 2.39 µM (active) and 1.46 µM (active).

`Oc1ccc(-c2ccccc2)cc1`: the AC50 is 2.6 µM (active) and 1.43 µM (active). Turning to `CC(C)C1CCC(Cc2ccc(Cl)cc2)C1(O)Cn1cncn1` (stereo not given), the outcome was inactive. For `C[C@]12CCC(=O)C[C@@H]1CC[C@@H]1[C@@H]2CC[C@]2(C)[C@@H](O)CC[C@@H]12`, the outcome was inactive. Still for that read-out and setting: the same measure for `CC(C)(C)CC(C)(C)c1ccc(O)cc1`: “inactive”.

Regarding `C[C@H]1CCCC(=O)CCC/C=C/c2cc(O)cc(O)c2C(=O)O1`, the AC50 is 24.6 nM (active) and 6.41 nM (active).

Consider `CC12CC1(C)C(=O)N(c1cc(Cl)cc(Cl)c1)C2=O` (stereo not given), for which the outcome was inactive.
